Experimental data: PubChem BioAssay AID1159580 (chemical genetic matrix, 2015)
Values joined by “and” are separate entries in the source; they are usually repeats but may differ in a detail not shown here. Identical values can stand only once. The whole screen tested about 5,500 compounds, of which about 2,000 (36%) were called active. Roughly 18% stayed inconclusive and do not appear here. Rule as the data show it: active = normalized growth mostly below about 0.91 (no sharp cut-off); inconclusive = no clear call, values can overlap the other calls; inactive = mostly above about 0.92. The list shows a part of the results.

Assay: chemical genetic growth profiling, strain panel (AID 1159580);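 also: tested at 20 µM; growth read once vehicle control cultures reached saturation at 30 °C; 1 = growth at the plate median or of vehicle wells; lower values mean less growth of the strain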
Conditions: S. cerevisiae deletion strains, growth OD

Measured: normalized growth

Oc1c(I)cc(I)c2cccnc12
active: locus YAL013W, strain DEP1, hits give low values 0.071 | locus YAL021C, strain ccr4, hits give low values 0.091 | locus YAL026C, strain drs2, hits give low values 0.0859 | locus YAL030W, strain snc1, hits give low values 0.0764 | locus YBL061C, strain skt5, hits give low values 0.0816 | locus YBR009C, strain hhf1, hits give low values 0.0997 | locus YBR021W, strain FUR4, hits give low values 0.129 | locus YBR023C, strain chs3, hits give low values 0.077 | locus YBR171W, strain sec66, hits give low values 0.114 | locus YBR229C, strain ROT2, hits give low values 0.0677 | locus YBR231C, strain swc5, hits give low values 0.0701 | locus YBR279W, strain paf1, hits give low values 0.0764 | locus YCL011C, strain gbp2, hits give low values 0.135 | locus YCL016C, strain dcc1, hits give low values 0.0819 | locus YCL029C, strain bik1, hits give low values 0.101 | locus YCL061C, strain MRC1, hits give low values 0.0902 | locus YCL069W, strain vba3, hits give low values 0.0885 | locus YCR088W, strain abp1, hits give low values 0.0854 | locus YDL005C, strain med2, hits give low values 0.104 | locus YDL035C, strain GPR1, hits give low values 0.067 | locus YDL040C, strain nat1, hits give low values 0.073 | locus YDL074C, strain BRE1, hits give low values 0.104 | locus YDL101C, strain DUN1, hits give low values 0.084 | locus YDL185W, strain tfp1, hits give low values 0.0824 | locus YDL192W, strain arf1, hits give low values 0.103 | locus YDR001C, strain nth1, hits give low values 0.0844 | locus YDR069C, strain doa4, hits give low values 0.0819 | locus YDR101C, strain arx1, hits give low values 0.0994 | locus YDR137W, strain rgp1, hits give low values 0.0996 | locus YDR150W, strain NUM1, hits give low values 0.078 | locus YDR159W, strain sac3, hits give low values 0.107 | locus YDR162C, strain NBP2, hits give low values 0.0632 | locus YDR195W, strain ref2 0.337 | locus YDR297W, strain sur2, hits give low values 0.0803 | locus YDR318W, strain mcm21, hits give low values 0.101 | locus YDR334W, strain swr1, hits give low values 0.0842 | locus YDR335W, strain msn5, hits give low values 0.0856 | locus YDR388W, hits give low values 0.0882 | locus YDR392W, strain spt3, hits give low values 0.13 | locus YDR502C, strain sam2, hits give low values 0.106 | locus YEL003W, strain gim4, hits give low values 0.127 | locus YEL037C, strain rad23, hits give low values 0.0807 | locus YEL061C, strain CIN8 (second series), hits give low values 0.0847 | locus YEL061C, strain CIN8, hits give low values 0.073 | locus YER015W, strain faa2, hits give low values 0.0857 | locus YER016W, strain bim1, hits give low values 0.0805 | locus YER110C, hits give low values 0.115 | locus YER111C, strain swi4, hits give low values 0.103 | locus YER155C, strain BEM2 (second series), hits give low values 0.126 | locus YER155C, strain BEM2, hits give low values 0.0881 | locus YER167W, strain BCK2, hits give low values 0.0711 | locus YFR010W, strain ubp6, hits give low values 0.0943 | locus YGL078C, strain dbp3, hits give low values 0.258 | locus YGL086W, strain mad1, hits give low values 0.0789 | locus YGL167C, strain pmr1, hits give low values 0.0938 | locus YGL173C, strain kem1, hits give low values 0.0913 | locus YGL227W, strain vid30, hits give low values 0.0911 | locus YGL240W, strain doc1, hits give low values 0.106 | locus YGL248W, strain PDE1, hits give low values 0.0617 | locus YGL253W, strain hxk2, hits give low values 0.0781 | locus YGR078C, strain PAC10, hits give low values 0.0681 | locus YGR135W, strain pre9, hits give low values 0.102 | locus YGR252W, strain gcn5, hits give low values 0.308 | locus YHR013C, strain ard1, hits give low values 0.141 | locus YHR027C, strain rpn1, hits give low values 0.0845 | locus YHR030C, strain SLT2, hits give low values 0.0746 and 0.163 | locus YHR079C, strain IRE1 (second series), hits give low values 0.0873 | locus YHR079C, strain IRE1, hits give low values 0.135 | locus YHR094C, strain hxt1, hits give low values 0.0952 | locus YHR129C, strain ARP1, hits give low values 0.0776 | locus YHR142W, strain chs7, hits give low values 0.103 | locus YHR200W, strain rpn10, hits give low values 0.2 | locus YIL066C, strain RNR3, hits give low values 0.0647 | locus YIL073C, strain SPO22, hits give low values 0.136 | locus YIL125W, strain kgd1, hits give low values 0.174 | locus YIR030C, strain dcg1, hits give low values 0.095 | locus YJL092W, strain hpr5, hits give low values 0.0768 | locus YJL095W, strain BCK1 (second series), hits give low values 0.0748 | locus YJL095W, strain BCK1, hits give low values 0.081 and 0.123 | locus YJL115W, strain asf1, hits give low values 0.102 | locus YJL129C, strain trk1, hits give low values 0.148 | locus YJL134W, strain LCB3, hits give low values 0.0694 | locus YJL154C, strain vps35, hits give low values 0.0817 | locus YJL164C, strain tpk1, hits give low values 0.0873 | locus YJL166W, strain qcr8, hits give low values 0.0859 | locus YJL168C, strain set2, hits give low values 0.0922 | locus YJL187C, strain SWE1 (second series), hits give low values 0.064
